Reference: PubChem BioAssay AID1159580 (chemical genetic matrix, 2015)
Screen size: about 5,500 compounds; about 2,000 (36%) were called active. Not shown: some 18% with an inconclusive outcome. No stated cut-off is given here; in the data, active means normalized growth mostly below about 0.91 (no sharp cut-off); inconclusive means no clear call, values can overlap the other calls; inactive means mostly above about 0.92. Some of the results follow.

Assay: chemical genetic growth profiling, strain panel (AID 1159580);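 further: tested at 20 µM; growth read once vehicle control cultures reached saturation at 30 °C; 1 = growth at the plate median or of vehicle wells; lower values mean less growth of the strain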
Conditions: growth OD
[1] = S. cerevisiae deletion strains, locus YDR150W, strain NUM1, active compounds read low
[2] = S. cerevisiae deletion strains, locus YMR307W, strain GAS1, active compounds read low
[3] = S. cerevisiae deletion strains, locus YNL153C, strain GIM3, active compounds read low
[4] = S. cerevisiae deletion strains, locus YNL322C, strain KRE1, active compounds read low
[5] = S. cerevisiae deletion strains, locus YPL055C, strain LGE1, active compounds read low

Measured: normalized growth

C[C@H]1OC[C@@H](C[N+](C)(C)C)O1
inactive: S. cerevisiae deletion strains, locus YAL040C, strain CLN3, active compounds read low 1.01 | S. cerevisiae deletion strains, locus YCL061C, strain MRC1 (second series), active compounds read low 1.01 | [1] 1 | S. cerevisiae deletion strains, locus YDR363W, strain ESC2, active compounds read low 1.02 | S. cerevisiae deletion strains, locus YER002W, strain NOP16, active compounds read low 1.04 | [2] 1 | [3] 1.02 | S. cerevisiae deletion strains, locus YNL175C, strain NOP13, active compounds read low 1.02 | S. cerevisiae deletion strains, locus YNL197C, strain WHI3, active compounds read low 1 | S. cerevisiae deletion strains, locus YNL224C, strain SQS1, active compounds read low 1.02 | [4] 1.02 | S. cerevisiae deletion strains, locus YOR083W, strain WHI5 (second series), active compounds read low 1.03 | [5] 1.05

CCc1cccc(C)c1N(C(=O)CCl)C(C)COC (centres undefined)
inactive: S. cerevisiae deletion strains, locus YAL013W, strain DEP1, active compounds read low 1.01 | S. cerevisiae deletion strains, locus YBR021W, strain FUR4, active compounds read low 0.996 | S. cerevisiae deletion strains, locus YBR229C, strain ROT2, active compounds read low 1 | S. cerevisiae deletion strains, locus YCL029C, strain bik1, active compounds read low 1.02 | S. cerevisiae deletion strains, locus YDL035C, strain GPR1, active compounds read low 1.02 | S. cerevisiae deletion strains, locus YDL074C, strain BRE1, active compounds read low 1.02 | S. cerevisiae deletion strains, locus YDL101C, strain DUN1, active compounds read low 1.02 | S. cerevisiae deletion strains, locus YDL134C, strain PPH21, active compounds read low 1.01 | S. cerevisiae deletion strains, locus YDL185W, strain tfp1, active compounds read low 1.02 | S. cerevisiae deletion strains, locus YDL192W, strain arf1, active compounds read low 1.02 | S. cerevisiae deletion strains, locus YDR101C, strain arx1, active compounds read low 1.01 | [1] 1.01 | S. cerevisiae deletion strains, locus YDR162C, strain NBP2, active compounds read low 1.01 | S. cerevisiae deletion strains, locus YDR318W, strain mcm21, active compounds read low 1.01 | S. cerevisiae deletion strains, locus YDR388W, active compounds read low 1.01 | S. cerevisiae deletion strains, locus YDR502C, strain sam2, active compounds read low 1.02 | S. cerevisiae deletion strains, locus YEL061C, strain CIN8, active compounds read low 1.01 | S. cerevisiae deletion strains, locus YER110C, active compounds read low 1.02 | S. cerevisiae deletion strains, locus YER155C, strain BEM2, active compounds read low 1.01 | S. cerevisiae deletion strains, locus YER167W, strain BCK2, active compounds read low 1.02 | S. cerevisiae deletion strains, locus YGL078C, strain dbp3, active compounds read low 1.01 | S. cerevisiae deletion strains, locus YGL086W, strain mad1, active compounds read low 1.01 | S. cerevisiae deletion strains, locus YGL248W, strain PDE1, active compounds read low 1.01 | S. cerevisiae deletion strains, locus YGR078C, strain PAC10, active compounds read low 1.02 | S. cerevisiae deletion strains, locus YGR135W, strain pre9, active compounds read low 1.01 | S. cerevisiae deletion strains, locus YGR229C, strain SMI1, active compounds read low 1.03 | S. cerevisiae deletion strains, locus YGR252W, strain gcn5, active compounds read low 1.01 | S. cerevisiae deletion strains, locus YHR030C, strain SLT2, active compounds read low 1.01 | S. cerevisiae deletion strains, locus YHR079C, strain IRE1 (second series), active compounds read low 1.02 | S. cerevisiae deletion strains, locus YHR094C, strain hxt1, active compounds read low 1.02 | S. cerevisiae deletion strains, locus YHR129C, strain ARP1, active compounds read low 1.01 | S. cerevisiae deletion strains, locus YHR200W, strain rpn10, active compounds read low 1.02 | S. cerevisiae deletion strains, locus YIL066C, strain RNR3, active compounds read low 1.02 | S. cerevisiae deletion strains, locus YIL073C, strain SPO22, active compounds read low 1.05 | S. cerevisiae deletion strains, locus YIL125W, strain kgd1, active compounds read low 1.02 | S. cerevisiae deletion strains, locus YIR030C, strain dcg1, active compounds read low 1.02 | S. cerevisiae deletion strains, locus YJL095W, strain BCK1, active compounds read low 0.991 | S. cerevisiae deletion strains, locus YJL134W, strain LCB3, active compounds read low 1.02 | S. cerevisiae deletion strains, locus YJL168C, strain set2, active compounds read low 1.01 | S. cerevisiae deletion strains, locus YJL187C, strain SWE1 (second series), active compounds read low 1.01 | S. cerevisiae deletion strains, locus YJR043C, strain POL32, active compounds read low 1.02 | S. cerevisiae deletion strains, locus YJR075W, strain HOC1, active compounds read low 1.01 | S. cerevisiae deletion strains, locus YKL009W, strain mrt4, active compounds read low 1.03 | S. cerevisiae deletion strains, locus YKL068W, active compounds read low 1.01 | S. cerevisiae deletion strains, locus YKL085W, strain MDH1 (second series), active compounds read low 1.02 | S. cerevisiae deletion strains, locus YKL085W, strain MDH1, active compounds read low 1.02 | S. cerevisiae deletion strains, locus YKL190W, strain CNB1, active compounds read low 1.02 | S. cerevisiae deletion strains, locus YKR001C, strain vps1, active compounds read low 1.03 | S. cerevisiae deletion strains, locus YLR039C, strain RIC1, active compounds read low 0.993 | S. cerevisiae deletion strains, locus YLR058C, strain SHM2, active compounds read low 1.01 | S. cerevisiae deletion strains, locus YLR102C, strain apc9, active compounds read low 1.02 | S. cerevisiae deletion strains, locus YLR262C, strain YPT6, active compounds read low 1.03 | S. cerevisiae deletion strains, locus YLR268W, strain sec22, active compounds read low 1.01 | S. cerevisiae deletion strains, locus YLR330W, strain CHS5, active compounds read low 1.01 | S. cerevisiae deletion strains, locus YLR342W, strain FKS1 (second series), active compounds read low 1.04 | S. cerevisiae deletion strains, locus YLR371W, strain rom2, active compounds read low 1.02 | S. cerevisiae deletion strains, locus YLR418C, strain cdc73, active compounds read low 1.01 | S. cerevisiae deletion strains, locus YML016C, strain PPZ1, active compounds read low 1.01 | S. cerevisiae deletion strains, locus YML032C, strain rad52, active compounds read low 0.992 | S. cerevisiae deletion strains, locus YML124C, strain tub3, active compounds read low 1.02 | S. cerevisiae deletion strains, locus YMR078C, strain ctf18, active compounds read low 1.02 | S. cerevisiae deletion strains, locus YMR223W, strain ubp8, active compounds read low 1.02 | S. cerevisiae deletion strains, locus YMR263W, strain SAP30, active compounds read low 1 | [2] 1 | S. cerevisiae deletion strains, locus YNL067W, strain RPL9B, active compounds read low 1.01 | S. cerevisiae deletion strains, locus YNL128W, strain TEP1, active compounds read low 1.01 | [3] 1.01 | S. cerevisiae deletion strains, locus YNL233W, strain BNI4, active compounds read low 1.01 | S. cerevisiae deletion strains, locus YNL250W, strain rad50, active compounds read low 1.01 | S. cerevisiae deletion strains, locus YNL271C, strain bni1, active compounds read low 1.03 | S. cerevisiae deletion strains, locus YNL298W, strain CLA4, active compounds read low 1.02 | S. cerevisiae deletion strains, locus YNL307C, strain MCK1, active compounds read low 1.02 | [4] 1.01 | S. cerevisiae deletion strains, locus YNR052C, strain pop2, active compounds read low 1.02 | S. cerevisiae deletion strains, locus YOL006C, strain TOP1, active compounds read low 1.03 | S. cerevisiae deletion strains, locus YOL012C, strain htz1 0.819 | S. cerevisiae deletion strains, locus YOL147C, strain pex11, active compounds read low 1.02 | S. cerevisiae deletion strains, locus YOR061W, strain CKA2, active compounds read low 1.01 | S. cerevisiae deletion strains, locus YOR069W, strain VPS5, active compounds read low 1.01 | S. cerevisiae deletion strains, locus YOR136W, strain idh2, active compounds read low 1.01 | S. cerevisiae deletion strains, locus YOR144C, strain elg1, active compounds read low 1.02 | S. cerevisiae deletion strains, locus YOR184W, strain ser1, active compounds read low 1.03 | S. cerevisiae deletion strains, locus YOR316C, strain cot1, active compounds read low 1.02 | [5] 1.03 | S. cerevisiae deletion strains, locus YPL241C, strain CIN2, active compounds read low 1.02 | S. cerevisiae deletion strains, locus YPR119W, strain clb2, active compounds read low 1.01 | S. cerevisiae deletion strains, locus YPR141C, strain kar3, active compounds read low 1.02 | S. cerevisiae deletion strains, locus YPR163C, strain tif3, active compounds read low 1.02 | S. cerevisiae deletion strains, locus YPR167C, strain met16, active compounds read low 1.02 | S. cerevisiae deletion strains, strain wtn01, active compounds read low 1.02 | S. cerevisiae strains, strain wild type, active compounds read low 1
